Experimental data reported in PubChem BioAssay AID624351 (Southern Research Specialized Biocontainment Screening …, 2012).
The whole screen tested about 2,400 compounds, of which about 1,400 (58%) were called active.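 Rule for the calls: active = inhibition of 30% or more at any tested dose; inconclusive = primary hits over the limit that were never retested; inactive = the rest.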 So high a share suggests a set chosen from earlier hits. The list shows a part of the results.

experiment: coupled detection enzyme interference, dose response, artefact control for MgcRacGAP inhibitor project, biochemical, coupled enzyme counter-screen (AID 624351); conditions: ADP Hunter coupled enzyme counter-screen, fluorescence, no MgcRacGAP; series mostly up to 80 µM;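 note: signal is the ADP detection kit reading of free GDP without any GAP enzyme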

Structure (SMILES) | IC50
CC(=C/c1ccccc1)/C=N/n1c(-c2ccco2)n[nH]c1=S | 66.7 µM (active)
COc1ccc(NC(=S)Nc2cccc3ccccc23)cc1OC | inactive
O=C(CNCc1ccc(Cl)cc1)Nc1ccc2c(c1)OCCO2 | inactive
O=C(c1ccccc1)c1ccc(C(=O)N2CCN(c3ccc(O)cc3)CC2)cc1 | 39 µM (active)
Nc1ccccc1SSc1ccccc1N | inactive
CCN(CC)c1ccc(/C=N/O)cc1 | 21.6 µM (active)
COc1ccc(Br)cc1CN1CCC(N2CCCC2)CC1 | inactive
C/C(=N\Nc1nc2ccccc2[nH]1)c1ccc(Cl)s1 | 37.8 µM (active)
Cc1ccc(N2CC(C(=O)Nc3ccc(N(C)C)cc3)CC2=O)cc1C (configuration not stated) | 62.4 µM (active)
C#CCOCCOCCOCCNc1nc(N2CCN(C(=O)[C@H](CCCCN)n3cc(CN)nn3)CC2)nc(N2CCN(C(=O)[C@H](CCCCN)n3cc(CN)nn3)CC2)n1 | inactive
Nc1ccc2nc(N)sc2c1 | 11 µM (active)
Oc1ccc(/C=N/Nc2ncc(Cl)cc2Cl)cc1 | 21.5 µM (active)
COc1ccccc1CN1CCN(Cc2cc(OC)c(OC)cc2OC)CC1 | inactive
O=C(c1cc(C2CC2)nn1-c1ccccc1)N1CCN(c2ccc(O)cc2)CC1 | 42.2 µM (active)
CCOc1cc(/C=N/NC(=O)C(OC)c2ccccc2)ccc1O (configuration not stated) | 58.2 µM (active)
COc1cc(/C=N/NC(=O)c2nc(-c3ccccc3)n(-c3ccccc3)n2)ccc1O | 41.9 µM (active)
CCOc1cc(/C=C(\C#N)C(=O)NCC2CCCO2)ccc1O (configuration not stated) | 49.7 µM (active)
CC(=O)N1CCN(c2ccc(NCc3ccc(F)cc3)cc2)CC1 | 10.9 µM (active)
Cc1cccc(N2CCC(N=CN(C)C)=N2)c1 | 27.8 µM (active)
CSC1=NN(c2ccccc2)CN(c2ccccc2)N1C | 72.1 µM (active)
OC(CNCC1COc2ccccc2O1)COCc1cccs1 (configuration not stated) | inactive
COc1cc(/C=C/C=C2/CC/C(=C/C=C/c3ccc(O)c(OC)c3)C2=O)ccc1O | inactive
CSc1nc(C)c2c(n1)N(c1ccc(O)cc1)CC2 | 16.2 µM (active)
O=C(N/C(=C\c1ccc(O)cc1)C(=O)N1CCCCC1)c1ccccc1 | 54.1 µM (active)

Structure (SMILES) | IC50
N/C(=N\N=C\c1ccc(O)cc1)c1nonc1N | 31.1 µM (active)
COc1cc(/C=C/C(=O)OCC(=O)Nc2ccc(S(=O)(=O)N3CCCC3)cc2)ccc1O | 45.7 µM (active)
Cc1oc(-c2ccccc2)cc1C(=O)Nc1ccc(N(C)C)cc1 | 65.5 µM (active)
CC1CC(C)(C)N(C(=O)CN2CCN(C)CC2)c2ccccc21 (configuration not stated) | inactive
Cc1c(Cl)cccc1Nc1n[nH]c(=S)s1 | 78.7 µM (active)
Cc1cc(N)c2cc(NC(=O)/C=C/c3ccccc3Cl)ccc2n1 | inactive
Clc1ccc(CNc2ccc(N3CCN(Cc4ccccc4)CC3)cc2)cc1 | 30.3 µM (active)
NC(=O)N/N=C/c1ccc(N2CCOCC2)s1 | 45.8 µM (active)
COc1cc(/C=C2\C(=O)N(CCC#N)N=C2C)ccc1OCC(=O)Nc1ccccc1 | inactive
O=C1CSC(=S)N1Nc1ccccc1 | 68 µM (active)
CCN(CC)c1ccc(S(=O)(=O)N2CCOCC2)cc1NC(=O)CN1CCN(Cc2ccccc2)CC1 | inactive
Nc1ccc(O)c([N+](=O)[O-])c1 | 43.9 µM (active)
Cc1ccc2nc(/C(C#N)=C/c3ccc(O)c(O)c3)[nH]c2c1 | 26.8 µM (active)
CCN(CC)S(=O)(=O)c1ccc(C)c(NC(=O)CN2CCN(C)CC2)c1 | inactive
c1ccc(-c2ccccc2OCCN2CCOCC2)cc1 | inactive
CC(C)Oc1ccc(OCCn2c(=S)[nH]c3c(N)ncnc32)cc1 | 76.4 µM (active)
Cc1cc(C)c2c(c1)NC(C(=O)O)C1CC=CC21 (configuration not stated) | inactive
Oc1ccc(/C=N/N=C/c2ccc(O)cc2)cc1 | 84 µM (active)
Cc1cc(C)c(OCCCCNCc2ccccc2)c(Cl)c1 | inactive
CCOc1cc(/C=N/Nc2ncc(C)c(=O)[nH]2)ccc1O | 38.9 µM (active)
COc1ccc(/C=N/n2c(-c3n[nH]c4c3CCC4)n[nH]c2=S)cc1OC | 61.5 µM (active)
O=C(Cn1sc2ccccc2c1=O)Nc1ccccc1 | inactive
CCN1CCN(CCCCOc2ccccc2F)CC1 | inactive
O=c1[nH][nH]cc1C=Nc1ccc(Cl)cc1Cl | inactive

Structure (SMILES) | IC50
Cc1cc(/C=N/Nc2ccc([N+](=O)[O-])cn2)c(C)n1-c1ccc(C(=O)O)cc1 | inactive
Cc1cc(=O)[nH]c2c(N=Nc3ccc(O)cc3)c(N)nn12 | 13.2 µM (active)
Nc1ccc(C(=O)N/N=C/c2ccc(N3CCOCC3)s2)cc1 | 19.5 µM (active)
CC(C)(C)N1C(=O)c2ccc(C(=O)Nc3ccc(O)cc3)cc2C1=O | 29.7 µM (active)
CCOC(=O)c1[nH]c(=S)n(Cc2ccccc2)c1C(=O)OCC | 41.9 µM (active)
CCOCCCNCC(=O)NCC1CCCCC1 | inactive
Oc1ccc(/C=N/Nc2ncnc3nc[nH]c23)cc1 | 13.2 µM (active)
Cc1c(-c2ccccc2)sc(N)c1C(=O)N1CCOCC1 | 41.6 µM (active)
O=S(=O)(/N=S1\CC=CCN1S(=O)(=O)c1ccccc1)c1ccccc1 (configuration not stated) | inactive
CC(C)c1ccc(NC(=O)CNCC(c2ccccc2)N(C)C)cc1 (configuration not stated) | inactive
C[N+](C)(C)CCC(=O)N1C/C(=C/c2ccccc2)C(=O)/C(=C\c2ccccc2)C1 | inactive
COc1ccc(C2NC(=O)C(C#N)=C(S)N2c2ccc(C)cc2)cc1OC (configuration not stated) | inactive
COc1ccc(CN2CCCC(C(=O)N3CCCC3)C2)cc1 (configuration not stated) | inactive
COc1ccc(O)c(/C=N/NC(=O)c2c(C)nnn2-c2nonc2N)c1 | inactive
CCc1ccc(/C(C)=N/NC(=O)CNC(=O)/C=C/c2ccco2)cc1 | inactive
C=CCNC(=O)CN1CCN(C(c2ccccc2)c2ccccc2)CC1 | inactive
CC1(C)Nc2cccc3cccc(c23)N1 | 31.9 µM (active)
O=C(NCc1ccco1)c1sc(=S)n2c1[nH]c(=O)c1ccccc12 | inactive
CCOc1cc(/C=N/NC(=O)c2ccccc2-n2cccc2)ccc1O | 44.9 µM (active)
Nc1[nH]c2cc([N+](=O)[O-])ccc2c1-c1ccccn1 | 75.4 µM (active)
COc1ccc(-c2ccc(CCC(=O)O)n2-c2ccc(O)cc2)cc1 | inactive
CC1=NN(c2ccc(Cl)c(C(=O)O)c2)C(=O)/C1=C/c1ccc(-c2ccccc2[N+](=O)[O-])o1 | inactive
CCOc1cc(/C=C2/N=C(C)C(C(=O)OC)=C2O)ccc1O | 29.6 µM (active)
CCOc1cc(/C=C2\SC(N3CCCC(C)C3)=NC2=O)ccc1O (configuration not stated) | 33.4 µM (active)
